# AddAB inh – less growth of phage-infected E. coli with AddAB; E. coli expressing H. pylori AddAB, absorbance growth; inhibition, % at 11.9 µM; hit rate 0.29% among 330,000; AID 435030; in the data active means inhibition above about 12%;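 further: 0% = vehicle wells of infected cells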
# E coli growth-1 – bacterial growth inhibition, counter-screen for AddAB inhibitors | E. coli V3065 growth, OD600 absorbance, 18 h | inhibition, % at 11.9 µM | hit rate 0.27% among 330,000;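 active means inhibition above the campaign's mean inhibition across all tested compounds plus 3 SD, cut at about 9.9% in these data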;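 further: uninfected addAB+ strain grown without phage in ampicillin broth; 0% = DMSO wells and 100% = ciprofloxacin 0.95 µg/ml wells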
# phage Ecoli inh – E. coli growth loss with phage present; growth absorbance; inhibition, % at 11.9 µM; hit rate 0.26% among 360,000; AID 651602; in the data active means inhibition above about 11%
# E coli growth-2 – blocks Escherichia coli growth; OD600, 23 h; active compounds read low; OD600 absorbance (test concentration not listed); hit rate 0.21% among 330,000;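 active means OD600 absorbance below the run mean of sample wells minus 3.6 SD, in any replicate, cut at about 0.56 in these data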
# Tat export inh – E. coli Tat transport inhibition. E. coli MC4100 TorA-mCherry Tat export, fluorescence. inhibition, % at 10 µM. hit rate 0.036% among 340,000. AID 488895;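 active means mean replicate inhibition at least 50% and at least half of replicates individually reaching 50%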;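 further: exported cargo escapes ClpAP degradation while cytoplasmic cargo is degraded and loses fluorescence; 0% = median of neutral control wells and 100% = median of NaSCN control wells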
# AddAB conf – confirmation screen: growth loss of phage-infected E. coli expressing H. pylori AddAB | shares compounds with AddAB inh | E. coli V3065 expressing H. pylori AddAB, T4 phage, OD; T4 phage with gene 2 nonsense mutations | hit rate 64% among 880 | inhibition, % at 11.9 µM;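 active means mean inhibition above a set limit taken from the earlier primary screen, cut at about 13% in these data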;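 further: higher means less bacterial growth since AddAB block lets phage replicate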
# RecBCD counter – reduces growth of phage-infected RecBCD+ E. coli, AddAB inhibitor counter-screen | shares compounds with AddAB inh | E. coli V66 + mutant T4 phage, OD growth | inhibition, % at 11.9 µM | hit rate 73% among 880 | AID 488955;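 active means mean inhibition above the mean of solvent-only control wells plus 3 SD, cut at about 4% in these data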;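 further: optical density read after an 18 h incubation at 37 °C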
# Bact viability – reduces bacterial viability, AddAB inhibitor counter-screen | inhibition, % at 11.9 µM | hit rate 35% among 880 | absorbance (AddAB counterscreen) | shares compounds with AddAB inh; in the data active means inhibition above about 25%
# RecBCD conf – growth loss of phage-infected V66 E. coli, RecBCD confirmation screen; shares compounds with phage Ecoli inh; E. coli V66 + T4 2- phage, growth OD; inhibition, % at 11.9 µM; hit rate 45% among 890; AID 651982;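 active means mean inhibition over triplicates exceeding the hit threshold derived in the original primary screen, cut at about 11% in these data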
# Ecoli viability – inhibits E. coli viability, flagging RecBCD hits as nonselective. hit rate 29% among 890. inhibition, % at 11.9 µM. AID 651983. absorbance (OD) growth. shares compounds with phage Ecoli inh; in the data active means inhibition above about 20%;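 further: E. coli strain V66 grown with compound alone and no phage infection; 0% = bacteria with DMSO vehicle only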
# AddAB phage OD – growth loss of phage-infected AddAB E. coli, RecBCD counter-screen | inhibition, % at 11.9 µM | E. coli expressing H. pylori AddAB + T4 phage, OD growth; gene 2 mutant T4, recBCD-deleted host | shares compounds with phage Ecoli inh | hit rate 45% among 890 | AID 651984;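 active means mean inhibition above the solvent-only control wells' mean plus 3 SD, cut at about 22% in these data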;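 further: higher means less bacterial growth from phage killing when AddAB is blocked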
# The depositor's hits bear a star; / = no result shown. In the library only some 0.51% were active in any assay of this set; here they are far more common.
SMILES,AddAB inh,E coli growth-1,phage Ecoli inh,E coli growth-2,Tat export inh,AddAB conf,RecBCD counter,Bact viability,RecBCD conf,Ecoli viability,AddAB phage OD
O=c1[nH]cnc2c1ncn2[C@H]1CC[C@@H](CO)O1,97*,98*,101*,/,8,98*,96*,98*,98*,100*,99*
[N-]=[N+]=CC(=O)c1ccnc(C(=O)C=[N+]=[N-])c1,31*,38*,18*,0.56*,6,57*,22*,43*,20*,21*,49*
CC(C)C(=O)NC(c1cccc([N+](=O)[O-])c1)c1ccc2cccnc2c1O (configuration not stated),18*,23*,23*,0.6,-1,27*,22*,22,16*,21*,28*
CCC(C)NC(=O)c1cn(CC)c2cc(N3CCN(C)CC3)c(F)cc2c1=O (configuration not stated),99*,95*,94*,0.075*,/,100*,99*,100*,99*,99*,100*
Cc1ccc(-c2nc3c(Cl)cc(Cl)cc3c(=O)n2O)cc1,12*,15*,12*,0.63,-6,16*,14*,8,3,6,12
Nc1nc(N)c2cc([N+](=O)[O-])ccc2n1,/,/,4,0.6,2,/,/,/,/,/,/
Cc1ccc(S(=O)(=O)N2C(c3ccc(C(C)C)cc3)CC=C(C(=O)O)C2c2ccccc2)cc1 (configuration not stated),/,/,/,0.69,/,/,/,/,/,/,/
Cc1cc([N+](=O)[O-])ccc1-c1ccc(C2Nc3ccccc3C(=O)N2O)o1 (configuration not stated),31*,27*,24*,0.59,6,22*,24*,19,18*,21*,21
COc1cccc(/C=N/NC(=O)c2ccc(-c3ccccc3)cc2)c1O,19*,17*,19*,/,2,6,16*,4,7,10,19
CCC(CC)c1nnc(NC(=O)CCN2C(=O)c3ccccc3C2=O)s1,0,-1,2,0.76,3,/,/,/,/,/,/
O=C1C=C(C=Cc2ccccc2)CC(c2ccc(F)cc2)C1 (configuration not stated),/,/,/,0.68,/,/,/,/,/,/,/
O=C(CC1CCCC1)NNC(=O)c1ccccc1O,/,/,0,/,/,/,/,/,/,/,/
Cc1ccc(S(=O)(=O)Nc2cc(C)on2)cc1,2,-1,1,0.69,-1,/,/,/,/,/,/
O=c1cc(-c2ccccc2)cc(-c2ccccc2)n1O,17*,21*,19*,0.43*,9,11,15*,14,10,14,10
CO[C@H]1/C=C/O[C@@]2(C)Oc3c(C)c(O)c4c(O)c(c(C=NN5CCN(C)CC5)c(O)c4c3C2=O)NC(=O)/C(C)=C\C=C\[C@H](C)[C@H](O)[C@@H](C)[C@@H](O)[C@@H](C)[C@H](OC(C)=O)[C@@H]1C,52*,48*,78*,/,78*,59*,58*,62*,80*,89*,102*
CCc1nnc(NS(=O)(=O)c2ccc(N=Cc3c(C)[nH]n(-c4cccc(Cl)c4)c3=O)cc2)s1,24*,16*,11*,0.62,-13,9,4.8*,14,10,7,31*
CCCOc1ccc(C2=CC(=O)CC(c3ccc(OC)cc3)C2)cc1 (configuration not stated),/,/,/,0.71,/,/,/,/,/,/,/
Cc1cn(C2CC(O)C(O)C(CO)O2)c(=O)[nH]c1=O (configuration not stated),/,/,3,/,/,/,/,/,/,/,/
